Five compounds from ChEMBL document CHEMBL3988442, “University of Dundee, Small-Polar-MMV Screening Library” (2021) can be followed below.

Common to all, as to parameters: scale not given: direction of the effect not stated beside the values
In assay [1] the target is Protein translocase subunit SecA (Escherichia coli (strain K12)) (UniProt P10408). The experiment in a line: Assay to Identify E. coli SecA ATPase Inhibitors. The class given is functional. The following applies: 30 µM.
In assay [2] the target is T1, Ubiquitin-activating enzyme e1, putative (Leishmania donovani (strain BPK282A1)) (UniProt E9BSI1).
T1 sequence (whole entry): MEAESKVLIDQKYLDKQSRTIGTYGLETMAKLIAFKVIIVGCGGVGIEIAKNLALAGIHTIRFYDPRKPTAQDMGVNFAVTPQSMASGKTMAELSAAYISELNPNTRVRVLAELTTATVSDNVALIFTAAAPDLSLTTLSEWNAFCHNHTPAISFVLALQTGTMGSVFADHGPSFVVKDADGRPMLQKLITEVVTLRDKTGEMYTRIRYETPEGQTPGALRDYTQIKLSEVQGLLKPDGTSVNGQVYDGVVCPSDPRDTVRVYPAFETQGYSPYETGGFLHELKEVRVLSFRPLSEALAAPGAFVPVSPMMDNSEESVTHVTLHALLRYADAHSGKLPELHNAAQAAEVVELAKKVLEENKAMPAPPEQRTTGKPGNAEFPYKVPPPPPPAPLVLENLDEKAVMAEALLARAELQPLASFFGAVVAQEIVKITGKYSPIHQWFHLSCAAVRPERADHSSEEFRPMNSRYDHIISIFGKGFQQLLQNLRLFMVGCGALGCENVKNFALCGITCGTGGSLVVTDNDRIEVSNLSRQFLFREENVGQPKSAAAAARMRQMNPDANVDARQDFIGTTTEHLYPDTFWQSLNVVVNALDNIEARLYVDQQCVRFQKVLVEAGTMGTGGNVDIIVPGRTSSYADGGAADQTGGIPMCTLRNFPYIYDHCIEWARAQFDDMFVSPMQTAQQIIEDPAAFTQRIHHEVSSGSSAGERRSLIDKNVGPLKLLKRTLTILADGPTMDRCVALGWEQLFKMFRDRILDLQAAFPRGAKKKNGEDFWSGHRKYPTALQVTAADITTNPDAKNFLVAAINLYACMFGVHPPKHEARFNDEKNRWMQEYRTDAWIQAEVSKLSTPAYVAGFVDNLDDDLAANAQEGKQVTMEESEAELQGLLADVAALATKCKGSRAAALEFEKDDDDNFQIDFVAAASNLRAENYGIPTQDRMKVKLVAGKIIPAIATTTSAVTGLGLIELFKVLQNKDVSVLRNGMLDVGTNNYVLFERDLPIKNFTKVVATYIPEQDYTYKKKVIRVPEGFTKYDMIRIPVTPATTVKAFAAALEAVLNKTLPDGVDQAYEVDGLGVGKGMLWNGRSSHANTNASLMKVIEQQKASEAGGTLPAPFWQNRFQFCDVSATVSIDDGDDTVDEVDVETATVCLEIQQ
The experiment in a line: Leishmania donovani Ubiquitin Activating Enzyme (LdE1). Type of assay: functional. The following applies: 30 µM.

Assay [3] addresses T2, Aspartate--tRNA(Asp/Asn) ligase (Mycobacterium tuberculosis (strain ATCC 25618 / H37Rv)) (UniProt P9WFW3).
T2 sequence (whole entry): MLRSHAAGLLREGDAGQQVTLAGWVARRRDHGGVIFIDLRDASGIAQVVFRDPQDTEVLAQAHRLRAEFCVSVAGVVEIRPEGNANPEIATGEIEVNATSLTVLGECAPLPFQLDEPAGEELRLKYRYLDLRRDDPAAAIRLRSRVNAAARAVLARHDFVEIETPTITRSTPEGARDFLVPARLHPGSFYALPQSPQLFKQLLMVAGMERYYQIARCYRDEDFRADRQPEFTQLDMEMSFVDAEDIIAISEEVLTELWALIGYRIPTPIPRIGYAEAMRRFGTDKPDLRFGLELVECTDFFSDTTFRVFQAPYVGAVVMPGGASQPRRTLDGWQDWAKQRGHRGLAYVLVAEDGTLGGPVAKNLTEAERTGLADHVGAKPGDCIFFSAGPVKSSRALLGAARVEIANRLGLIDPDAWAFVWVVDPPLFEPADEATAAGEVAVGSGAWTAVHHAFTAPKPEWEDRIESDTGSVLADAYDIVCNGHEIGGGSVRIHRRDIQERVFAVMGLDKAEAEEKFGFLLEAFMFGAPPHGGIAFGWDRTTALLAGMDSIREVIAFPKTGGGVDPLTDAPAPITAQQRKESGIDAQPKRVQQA
The experiment in a line: Assay for Asp RNA synthetase-1 from Mycobacterium tuberculosis. Type of assay: functional. The following applies: 30 µM.

The target of assay [4] is AMP-activated protein kinase, AMPK (Homo sapiens) (UniProt P54646+O43741+P54619+Q9UGJ0+Q9Y478+Q13131+Q9UGI9). The experiment in a line: AMP-dependent Kinase enzyme assay. An in vitro enzyme assay that detects ADP turnover that is directly proportional to AMPK activity. This uses naive AMPK that is activated during the assay with MK-8722. Type of assay: functional. The following applies: 30 µM.

For assay [5], the target named is Sialic acid-binding Ig-like lectin 9 (Homo sapiens) (UniProt Q9Y336). The experiment in a line: Hs-Siglec9 ALPHAscreen SOP 20170721. The following applies: 10 µM. A general note: Alpha assays give light when donor and acceptor beads are brought close together.
Chain of Sialic acid-binding Ig-like lectin 9 (Homo sapiens) (Q9Y336 whole entry): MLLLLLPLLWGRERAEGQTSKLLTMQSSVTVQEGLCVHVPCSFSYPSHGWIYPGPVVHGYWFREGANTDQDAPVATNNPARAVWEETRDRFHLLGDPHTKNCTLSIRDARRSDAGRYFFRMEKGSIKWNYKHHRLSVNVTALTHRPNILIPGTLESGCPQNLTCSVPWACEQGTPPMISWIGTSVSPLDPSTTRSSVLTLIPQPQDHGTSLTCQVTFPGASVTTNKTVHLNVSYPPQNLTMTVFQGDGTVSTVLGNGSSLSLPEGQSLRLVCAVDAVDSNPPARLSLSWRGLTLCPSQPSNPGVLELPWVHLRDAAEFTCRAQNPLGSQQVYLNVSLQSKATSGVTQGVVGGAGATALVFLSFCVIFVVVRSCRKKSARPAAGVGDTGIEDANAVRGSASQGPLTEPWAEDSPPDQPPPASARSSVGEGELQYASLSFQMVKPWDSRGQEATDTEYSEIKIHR
The test system of the next assay is Trypanosoma cruzi. The assay is described as follows: Trypanosoma cruzi phosphomannomutase and mannose-1-phosphate guanylyltransferase assay. The class given is functional. The following applies: 10 µM.
Assay [6] addresses T3, Arginase-2, mitochondrial (Homo sapiens) (UniProt P78540).
T3 sequence (whole entry): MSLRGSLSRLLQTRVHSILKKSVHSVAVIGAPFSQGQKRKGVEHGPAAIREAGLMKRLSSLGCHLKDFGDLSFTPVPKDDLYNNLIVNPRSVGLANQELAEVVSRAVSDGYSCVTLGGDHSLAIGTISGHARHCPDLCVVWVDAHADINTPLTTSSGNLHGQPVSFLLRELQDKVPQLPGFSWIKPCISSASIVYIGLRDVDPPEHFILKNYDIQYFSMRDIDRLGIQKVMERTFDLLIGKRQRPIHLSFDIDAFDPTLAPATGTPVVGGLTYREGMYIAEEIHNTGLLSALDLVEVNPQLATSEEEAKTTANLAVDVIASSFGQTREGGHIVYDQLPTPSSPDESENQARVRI
The assay is described as follows: in vitro enzyme assay to detect the production of urea directly proportional to the activity of Arginase II. Further: in the data most compounds retested in dose-response had high values. Type of assay: functional. The following applies: 33.3 µM.

For assay [7], the target named is T4, Proteasome subunit beta (Trypanosoma cruzi) (UniProt O96673).
T4 sequence (whole entry): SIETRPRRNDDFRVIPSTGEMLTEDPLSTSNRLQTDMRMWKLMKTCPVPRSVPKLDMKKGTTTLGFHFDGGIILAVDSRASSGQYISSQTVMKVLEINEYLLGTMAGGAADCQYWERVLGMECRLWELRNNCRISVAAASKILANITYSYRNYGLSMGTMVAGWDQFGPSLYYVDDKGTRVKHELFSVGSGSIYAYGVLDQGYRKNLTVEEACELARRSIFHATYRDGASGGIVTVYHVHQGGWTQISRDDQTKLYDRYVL
The experiment in a line: Trypanosoma cruzi proteasome chymotrypsin-like activity (TcProtChymo) assay. Further: in the data most compounds retested in dose-response had high values. The class given is functional. The following applies: 9.37 µM.

The next assay is filed under the species Homo sapiens. The assay is described as follows: To identify inhibition of the IFN signalling (Jak-Stat) pathway via expression of an eGFP reporter gene under the control of an IFN-stimulated response element (ISRE) containing MxA promoter. To be noted: 30 µM. The class given is functional. In general terms: Reporter assays use an easily measured gene product as a stand-in for the process of interest.

For assay [8], the target named is Shiga toxin 2 (Escherichia coli O157:H7) (UniProt P09385+P09386). The experiment in a line: E. coli 0.157:H7 Shiga Toxin SOP - stx2 screening assay. The class given is functional. To be noted: 30 µM.
In assay [9] the target is T5, Tyrosyl-tRNA synthetase, putative (Trypanosoma cruzi (strain CL Brener)) (UniProt Q4DSP6).
T5 sequence (whole entry): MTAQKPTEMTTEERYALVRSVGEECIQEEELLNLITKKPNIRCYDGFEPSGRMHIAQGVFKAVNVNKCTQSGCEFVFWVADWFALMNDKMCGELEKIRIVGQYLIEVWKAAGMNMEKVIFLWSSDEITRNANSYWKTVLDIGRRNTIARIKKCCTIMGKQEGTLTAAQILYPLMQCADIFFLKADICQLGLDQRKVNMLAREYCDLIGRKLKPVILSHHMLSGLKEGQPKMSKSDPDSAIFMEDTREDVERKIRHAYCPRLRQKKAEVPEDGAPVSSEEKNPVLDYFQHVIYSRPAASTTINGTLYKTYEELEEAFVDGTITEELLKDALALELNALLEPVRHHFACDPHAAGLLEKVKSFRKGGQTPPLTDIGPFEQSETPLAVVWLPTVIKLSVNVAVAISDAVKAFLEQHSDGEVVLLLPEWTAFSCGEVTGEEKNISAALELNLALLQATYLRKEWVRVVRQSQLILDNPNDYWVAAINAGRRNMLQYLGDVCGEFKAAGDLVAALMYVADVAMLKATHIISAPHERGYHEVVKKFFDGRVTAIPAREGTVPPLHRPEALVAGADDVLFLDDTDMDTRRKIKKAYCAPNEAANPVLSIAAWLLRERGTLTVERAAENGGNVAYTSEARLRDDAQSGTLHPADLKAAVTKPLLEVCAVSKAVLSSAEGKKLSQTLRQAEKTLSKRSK
The assay is described as follows: Trypanosoma cruzi tyrosyl tRNA synthetase (TcYRS) _High Tyrosine SOP. Further: in the data most compounds retested in dose-response had high values. The following applies: 30 µM. Type of assay: functional.

Assay [10] deals with T5, Tyrosyl-tRNA synthetase, putative (Trypanosoma cruzi (strain CL Brener)). The experiment in a line: Trypanosoma cruzi tyrosyl tRNA synthetase (TcYRS) SOP. Type of assay: functional. The following applies: 30 µM.
The target in assay [11] is Chromo domain-containing protein 1 (Saccharomyces cerevisiae (strain ATCC 204508 / S288c) (Baker's yeast)) (UniProt P32657). The experiment in a line: ScCHD-1 Enzyme Inhibition Assay. Further: in the data most compounds retested in dose-response had high values. Type of assay: functional. The following applies: 30 µM.
Chain of Chromo domain-containing protein 1 (Saccharomyces cerevisiae (strain ATCC 204508 / S288c) (Baker's yeast)) (P32657 whole entry, the tested form may be a part): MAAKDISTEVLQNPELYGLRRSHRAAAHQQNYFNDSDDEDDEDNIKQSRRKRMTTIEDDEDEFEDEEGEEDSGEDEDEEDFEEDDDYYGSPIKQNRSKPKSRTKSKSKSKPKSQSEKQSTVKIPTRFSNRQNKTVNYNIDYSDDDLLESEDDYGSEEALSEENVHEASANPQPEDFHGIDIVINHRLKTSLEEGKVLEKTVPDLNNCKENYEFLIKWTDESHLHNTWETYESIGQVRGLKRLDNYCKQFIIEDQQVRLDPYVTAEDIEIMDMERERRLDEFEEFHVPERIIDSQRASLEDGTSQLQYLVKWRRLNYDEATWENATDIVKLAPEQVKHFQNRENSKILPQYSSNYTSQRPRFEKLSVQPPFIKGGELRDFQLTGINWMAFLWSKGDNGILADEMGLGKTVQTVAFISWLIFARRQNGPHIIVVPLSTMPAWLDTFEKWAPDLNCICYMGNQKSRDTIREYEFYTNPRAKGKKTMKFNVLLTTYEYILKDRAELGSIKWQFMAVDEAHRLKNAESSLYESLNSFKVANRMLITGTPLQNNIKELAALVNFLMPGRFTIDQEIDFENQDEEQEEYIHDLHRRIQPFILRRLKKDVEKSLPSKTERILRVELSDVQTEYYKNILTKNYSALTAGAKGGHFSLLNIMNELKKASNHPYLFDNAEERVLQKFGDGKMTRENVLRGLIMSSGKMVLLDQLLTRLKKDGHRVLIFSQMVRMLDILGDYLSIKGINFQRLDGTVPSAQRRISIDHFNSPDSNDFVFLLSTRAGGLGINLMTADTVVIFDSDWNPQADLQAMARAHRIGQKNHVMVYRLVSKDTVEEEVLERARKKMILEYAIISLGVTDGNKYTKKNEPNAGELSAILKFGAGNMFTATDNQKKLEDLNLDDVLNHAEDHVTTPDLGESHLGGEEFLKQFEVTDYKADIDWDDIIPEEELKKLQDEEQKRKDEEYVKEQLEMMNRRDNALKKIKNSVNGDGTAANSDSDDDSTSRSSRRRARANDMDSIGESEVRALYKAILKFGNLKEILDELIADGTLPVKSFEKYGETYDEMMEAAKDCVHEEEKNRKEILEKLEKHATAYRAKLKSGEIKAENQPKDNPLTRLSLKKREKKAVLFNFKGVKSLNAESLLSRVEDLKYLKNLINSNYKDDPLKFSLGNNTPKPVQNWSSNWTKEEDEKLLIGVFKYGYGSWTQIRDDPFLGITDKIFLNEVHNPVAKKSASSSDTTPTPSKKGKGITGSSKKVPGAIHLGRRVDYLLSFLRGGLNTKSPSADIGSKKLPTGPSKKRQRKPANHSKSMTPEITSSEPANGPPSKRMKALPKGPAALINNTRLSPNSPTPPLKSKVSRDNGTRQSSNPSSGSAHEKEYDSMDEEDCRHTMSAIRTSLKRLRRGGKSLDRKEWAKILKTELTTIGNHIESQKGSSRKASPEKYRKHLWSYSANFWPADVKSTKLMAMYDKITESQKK

For some assays here: Entries with a potency or affinity are not part of this list.

Chain of Protein translocase subunit SecA (Escherichia coli (strain K12)) (P10408 whole entry): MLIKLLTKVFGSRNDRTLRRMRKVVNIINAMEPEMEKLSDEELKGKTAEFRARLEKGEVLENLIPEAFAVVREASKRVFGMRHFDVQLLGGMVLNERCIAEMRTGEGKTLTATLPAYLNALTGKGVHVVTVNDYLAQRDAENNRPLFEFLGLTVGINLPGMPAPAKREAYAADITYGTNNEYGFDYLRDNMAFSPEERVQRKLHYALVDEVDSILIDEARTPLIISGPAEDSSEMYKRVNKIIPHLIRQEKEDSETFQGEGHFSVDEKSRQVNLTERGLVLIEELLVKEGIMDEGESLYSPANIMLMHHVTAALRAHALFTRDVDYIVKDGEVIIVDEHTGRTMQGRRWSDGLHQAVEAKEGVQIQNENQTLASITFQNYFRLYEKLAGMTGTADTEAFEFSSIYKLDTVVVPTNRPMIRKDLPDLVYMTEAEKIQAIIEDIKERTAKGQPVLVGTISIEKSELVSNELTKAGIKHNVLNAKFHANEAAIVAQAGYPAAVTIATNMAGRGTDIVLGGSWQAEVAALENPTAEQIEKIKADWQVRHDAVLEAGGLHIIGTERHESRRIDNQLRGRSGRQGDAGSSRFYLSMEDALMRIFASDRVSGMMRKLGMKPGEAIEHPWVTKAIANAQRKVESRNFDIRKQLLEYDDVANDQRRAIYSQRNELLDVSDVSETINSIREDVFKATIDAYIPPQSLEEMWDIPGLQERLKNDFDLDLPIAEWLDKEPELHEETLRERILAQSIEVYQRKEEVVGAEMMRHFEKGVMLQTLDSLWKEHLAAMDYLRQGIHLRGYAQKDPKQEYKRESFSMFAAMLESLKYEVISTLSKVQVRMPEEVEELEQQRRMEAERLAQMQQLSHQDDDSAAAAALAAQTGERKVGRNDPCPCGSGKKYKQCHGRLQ

Consider `O=C(c1cc(-n2cccc2)ccc1Cl)N1CCC2(CC1)OCCO2`, for which the Percent Effect in assay [1] is -3.83%; in assay [2], 7.89%; in [3], 3.38%; in assay [4] it was 15.4%; in assay [5], -3.27%; with Trypanosoma cruzi it was -0.876%. The Percent Effect in [6] is -8.28%; in [7], 15.8%; in the assay listed under Homo sapiens, 1.48%; in [8], 8.93%; in [9], 2.13%; in assay [10] it was 10.4%. Moreover, in assay [11], the Percent Effect was -2.85%.

On to `O=C(c1cnn2c1OCCC2)N1CCC2(CC1)OCCO2`, for which the Percent Effect in assay [1] is -0.752%; in assay [2], 2.6%; in [3] it was -2.99%; in [4], 3.51%; in assay [5], 6.26%; in the assay with Trypanosoma cruzi it was -6.02%. Moreover, the Percent Effect is -1.94% in [6]; 7.49% in assay [7]; 14.6% in the assay filed under Homo sapiens; 4.26% in assay [8]; 6.35% in [9]; 11.5% in assay [10]. Besides, the Percent Effect in assay [11] was -7.54%.

In the case of `O=C(COc1cccc(F)c1)N1C[C@@H](O)[C@H](N2CCCC2)C1`, the Percent Effect in assay [1] was 0.584%; in assay [2], 4.05%; in assay [3], -0.878%; in assay [4], 10.1%; in assay [5] it was 2.64%; in the assay on Trypanosoma cruzi, 4.94%. For the same compound, the Percent Effect is 0.696% in [6]; 7.33% in [7]; -0.848% in the assay listed under Homo sapiens; -11.4% in assay [8]; 0% in assay [9]; -3.9% in assay [10]. Also, the Percent Effect in assay [11] is -18.1%.

As to `CC(=O)N1CCOCC2(CN(Cc3ccccn3)CCO2)C1` (stereo not given), the Percent Effect in assay [1] was -4.37%; in assay [2], -2.67%; in assay [3] it was 0.233%; in assay [4], -1.22%; in assay [5], -2.37%; in the assay on Trypanosoma cruzi it was 4.25%. Moreover, the Percent Effect is 2.33% in assay [6]; 9.74% in assay [7]; -30.1% in the assay listed under Homo sapiens; -6.22% in [8]; 2.08% in assay [9]; 2.5% in assay [10]. Further, the Percent Effect in assay [11] was -3.93%.

Consider `CCN1C[C@H]2C[C@H](C(=O)NCc3cccnc3)[C@@H](C1)O2`, for which the Percent Effect was -1.53% in [1]; 0% in assay [2]; 4.45% in assay [3]; -69.3% in assay [4]; 5.53% in [5]; 1.07% in the assay with Trypanosoma cruzi. Moreover, the Percent Effect was 2.23% in [6]; 11.1% in [7]; -10.6% in the assay filed under Homo sapiens; 2.21% in assay [8]; 3.24% in [9]; 10.3% in [10]. In [11], the Percent Effect amounted to 2%.
